Results published in PubChem BioAssay (NCATS).
Records with an inconclusive call do not appear. Where a call stands in place of a potency, no number is given. Unmarked numbers belong to inactive results. Calls of active or inactive are those of the source. The call rests on the fitted dose curve; in most records, active means well fitted cell-killing curve with a large enough effect; inconclusive means small, poorly fitted or top-dose-only effect, or effect the other way; inactive means flat fitted curve, though single readings scatter. Where a SMILES comes first, the peptide text is derived from it.

Legend:
Tov-21-G = assay: Primary qHTS to identify gynecologic anti-cancer compounds using libraries of approved drugs and bioactive compounds (AID 1345084); conditions: Gynecologic cancer cell panel viability, ATPlite luminescence, 48 h; series mostly up to 57.5 µM; further: nearly all actives have a fitted effect of over 55% in size
How it was run: (§1)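 Luminescence from the ATPlite ATP-monitoring reagent indicates viable cell number; lower signal means cytotoxicity. Cells received compound 16 h after seeding and were exposed for 48 h across five concentrations.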

Tov112D = assay: as above; conditions: Gynecologic cancer cell panel viability, ATPlite luminescence, 48 h; series mostly up to 57.5 µM
How it was run: as §1
Potency means the concentration at half of the fitted maximal effect.

SMILES | Potency (Tov-21-G) | Potency (Tov112D) | activity change, negative = cytotoxicity (Tov-21-G) | activity change, negative = cytotoxicity (Tov112D)
C[C@@H]1C[C@H]2[C@@H]3CCC4=CC(=O)C=C[C@]4(C)[C@@]3(F)[C@@H](O)C[C@]2(C)[C@@]1(O)C(=O)COC(=O)c1ccncc1 | inactive | inactive | – | –
CCCCCCCC(=O)[O-].CCCCCCCC(=O)[O-].[Zn+2] | inactive | inactive | – | –
O=C(c1cc(O)c(O)c(O)c1)c1ccc(O)c(O)c1O | inactive | inactive | – | –
CC(CC1c2ccccc2CCc2ccccc21)CN(C)C (centres undefined) | inactive | inactive | – | –
COc1cc(/C=C/C(N)=O)cc(OC)c1OC | inactive | inactive | – | –
COc1ccc2cc(C=O)ccc2c1 | inactive | inactive | – | –
O=C(CCCl)NCc1ccccc1 | inactive | inactive | – | –
CCCCC(CC)CNC(=O)CC(C)OC(=O)CCC(=O)O (centres undefined) | inactive | inactive | – | –
CCCCN(CCN(CCCC)C(=O)N1CCOCC1)C(=O)N1CCOCC1 | inactive | inactive | – | –
COc1ccc(/C(C)=C/C(=O)O)c(OC)c1 | inactive | inactive | – | –
CCCCN(CCCC)C(C(N)=O)c1ccc(OC)cc1 (centres undefined) | inactive | inactive | – | –
Nc1ccc(C(=O)OCC(O)CO)cc1 (centres undefined) | inactive | inactive | – | –
Cc1[nH]cnc1-c1ccc(Cl)cc1 | inactive | inactive | – | –
Cc1nn(-c2ccccc2)c(C)c1/C=N/N1CCN(Cc2ccccc2)CC1 | inactive | inactive | – | –
O=c1[nH]c2ccccc2c(=O)n1CCCl | inactive | inactive | – | –
Cc1ccc(-c2ccccc2C#N)cc1 | inactive | inactive | – | –
O=C(CCC1CCN(Cc2ccccc2)CC1)c1ccc2c(c1)NCCCC2 | inactive | inactive | – | –
CC(=O)c1ccc(O)c(C(N)=O)c1 | inactive | inactive | – | –
Cc1cc(=O)oc2cc(O[C@@H]3SC[C@@H](O)[C@H](O)[C@H]3O)ccc12 | inactive | inactive | – | –
CCCCC(O)/C=C(C)/C=C/C=C/C(=O)N1CCCC1=O (centres undefined) | inactive | inactive | – | –
CCCCOC(=O)CCCCCCCCC(=O)OCCCC | inactive | inactive | – | –
CNC[C@H](O)[C@@H](O)[C@H](O)[C@H](O)CO | inactive | inactive | – | –
CN(C)CCOC(c1ccccc1)c1ccc(Br)cc1 (centres undefined) | inactive | inactive | – | –
CC(=O)N(c1onc(C)c1C)S(=O)(=O)c1ccc(N)cc1 | inactive | inactive | – | –
CN(C)CCN1CCN(c2cccc(Cl)c2)C1=O | inactive | inactive | – | –

SMILES | Potency (Tov-21-G) | Potency (Tov112D) | activity change, negative = cytotoxicity (Tov-21-G) | activity change, negative = cytotoxicity (Tov112D)
COC(=O)C1=C(C)NC(C)=C(C(=O)OCCc2ccc(N3CCN(C(c4ccccc4)c4ccccc4)CC3)cc2)C1c1cccc([N+](=O)[O-])c1 (centres undefined) | inactive | inactive | – | –
C/C(=N/NC(=O)c1ccncc1)C(=O)O | inactive | inactive | – | –
Cc1cc2nc3ccc(=[N+](C)C)cc-3sc2cc1N | 28.2 µM (active) | 12.6 µM (active) | – | –
CCCC(=O)O[C@]1(C(=O)CC)CC[C@H]2[C@@H]3CCC4=CC(=O)CC[C@]4(C)[C@H]3[C@@H](O)C[C@@]21C | inactive | inactive | – | –
Cc1cccc(C)c1NC(=O)c1ccc(N)cc1 | inactive | inactive | – | –
CN1CC(=O)N2[C@H](c3ccc4c(c3)OCO4)c3[nH]c4ccccc4c3C[C@@H]2C1=O | inactive | inactive | – | –
CC(C)(Oc1ccc(Cl)cc1)C(=O)OCCCOC(=O)C(C)(C)Oc1ccc(Cl)cc1 | inactive | inactive | – | –
CCCCOCCOC(=O)c1cccnc1 | inactive | inactive | – | –
CCCCCC(=O)O[C@]1(C(C)=O)CC[C@H]2[C@@H]3CCC4=CC(=O)CC[C@]4(C)[C@H]3CC[C@@]21C | inactive | inactive | – | –
NS(=O)(=O)c1cc(C(=O)NN2C[C@H]3[C@H]4CCC(C4)[C@H]3C2)ccc1Cl | inactive | inactive | – | –
COC(=O)c1cc(Cl)ccc1OC | inactive | inactive | – | –
N#CSCC(=O)O | inactive | inactive | – | –
C[C@H](N)C(=O)N[C@@H](C)C(=O)NC1[C@H]2CN(c3nc4c(cc3F)c(=O)c(C(=O)O)cn4-c3ccc(F)cc3F)C[C@@H]12 (some centres undefined) | inactive | inactive | – | –
O=c1[nH]c(=O)n([C@H]2O[C@H](CO)[C@@H](O)[C@@H]2O)cc1/C=C\Br | inactive | inactive | – | –
CCOC(=O)C1=C(C)NC(C)=C(C(=O)OCC)C1c1ccccc1/C=C/C(=O)OC(C)(C)C | inactive | inactive | – | –
N#CC1(c2ccc(F)cc2)CCC(=O)CC1 | inactive | inactive | – | –
CC(=O)c1cc2ccccc2s1 | inactive | inactive | – | –
CC1(C)O[C@@H]2C[C@H]3[C@@H]4CCC5=CC(=O)C=C[C@]5(C)[C@@]4(F)[C@@H](O)C[C@]3(C)[C@]2(C(=O)CO)O1 | inactive | inactive | – | –
O=C(O)CCCC[P+](c1ccccc1)(c1ccccc1)c1ccccc1 | inactive | inactive | – | –
COc1cc2nc(Cl)nc(N)c2cc1OC | inactive | inactive | – | –
CCOC(=O)CN1CCCC1=O | inactive | inactive | – | –
Clc1ccc2c(c1)N=C(N1CCNCC1)c1ccccc1N2 | inactive | inactive | – | –
CNC(=O)c1c(I)c(NC(C)=O)c(I)c(C(=O)O)c1I | inactive | inactive | – | –
Cc1nc2n(c(=O)c1CCN1CCC(C(=O)c3ccc(F)cc3)CC1)CCS2 | inactive | inactive | – | –
CCOC(=O)N1CCC(Nc2ccc(Cl)cc2N)CC1 | inactive | inactive | – | –

SMILES | Potency (Tov-21-G) | Potency (Tov112D) | activity change, negative = cytotoxicity (Tov-21-G) | activity change, negative = cytotoxicity (Tov112D)
O=C1Cc2cc(Cl)ccc2N1 | inactive | inactive | – | –
CCN(CC)C(=O)C1CN2CCc3cc(OC)c(OC)cc3C2CC1OC(C)=O (centres undefined) | inactive | inactive | – | –
O=C(CS(=O)Cc1ccco1)NC/C=C\COc1cc(CN2CCCCC2)ccn1 (centres undefined) | inactive | inactive | – | –
COc1ccc2c(c1)CCCC2=O | inactive | inactive | – | –
C[C@@H]1CCC[C@H](C)N1CCCC(O)(c1ccccc1)c1ccccn1 (some centres undefined) | inactive | inactive | – | –
CC(NC(CCc1ccccc1)C(=O)O)C(=O)N1C(=O)N(C)CC1C(=O)O (centres undefined) | inactive | inactive | – | –
CC(=O)/C=C/C=C1/C2CCC(C2)C1(C)C (centres undefined) | inactive | inactive | – | –
N#Cc1cc(NC(=O)C(=O)O)c(Cl)c(NC(=O)C(=O)O)c1 | inactive | inactive | – | –
O=C(c1ccco1)N1CCNCC1 | inactive | inactive | – | –
CCCCCCOC(=O)NC(=N)c1ccc(NCc2nc3cc(C(=O)N(CCC(=O)OCC)c4ccccn4)ccc3n2C)cc1 | inactive | inactive | – | –
CCCCCN(CCCOC)C(=O)C(CCC(=O)O)NC(=O)c1ccc(Cl)c(Cl)c1 (centres undefined) | inactive | inactive | – | –
CCOCCn1c(C2CCN(CCc3ccc(C(C)(C)C(=O)O)cc3)CC2)nc2ccccc21 | inactive | inactive | – | –
Cc1ncc([N+](=O)[O-])n1C | inactive | inactive | – | –
C/C(=N\O)[C@@H](C)NCC(C)(C)CN[C@H](C)/C(C)=N/O | inactive | inactive | – | –
Cc1cc(O)c(C)c(C)c1O | inactive | inactive | – | –
Cc1ccc2c(Cl)cc(Cl)c(O)c2n1 | inactive | inactive | – | –
O=C(O)Cn1c(=O)n(Cc2ccc(Br)cc2F)c(=O)c2ccc(Cl)cc21 | inactive | inactive | – | –
CN1Cc2cc(C(=O)N3CCC(C4CCNCC4)CC3)ccc2NC(CC(=O)O)C1=O (centres undefined) | inactive | inactive | – | –
CCN(CC)CCN | inactive | inactive | – | –
Nc1ncnc2c1ncn2Cc1c(F)cccc1Cl | inactive | inactive | – | –
Clc1ccc2c(c1)Nc1ccccc1S2 | inactive | inactive | – | –
CN1Cc2cc(C(=O)N3CCC(C4CCNCC4)CC3)ccc2N[C@@H](CC(=O)O)C1=O | inactive | inactive | – | –
CC(=O)N[C@@H](CO)C(=O)N[C@@H](CC(=O)O)C(=O)N[C@@H](CCCCN)C(=O)N1CCC[C@H]1C(=O)O (Ac-SDKP-OH) | inactive | inactive | – | –
CCN(CC)CC(=O)Oc1ccc(NC(C)=O)cc1 | inactive | inactive | – | –
C/C=C(/C(=C/C)c1ccc(OC(C)=O)cc1)c1ccc(OC(C)=O)cc1 | inactive | inactive | – | –

SMILES | Potency (Tov-21-G) | Potency (Tov112D) | activity change, negative = cytotoxicity (Tov-21-G) | activity change, negative = cytotoxicity (Tov112D)
CCC[C@H](N[C@@H](C)C(=O)N1[C@H](C(=O)O)C[C@@H]2CCCC[C@@H]21)C(=O)OCC | inactive | inactive | – | –
Cc1cccc(OCC(O)CNC(C)(C)C)c1C (centres undefined) | inactive | inactive | – | –
NC(=O)NC1N=C([O][Al])NC1=O (centres undefined) | inactive | inactive | – | –
CC(C)NC(=O)c1ccc(C=O)cc1 | inactive | inactive | – | –
Nc1ccc(C(=O)N2CC3CC(CN(Cc4ccccc4)C3)C2)cc1 | inactive | inactive | – | –
CCC(CN)=C(c1ccccc1)c1ccccc1 | inactive | inactive | – | –
CCOc1c(N2CCOCC2)cnn(C)c1=O | inactive | inactive | – | –
CC1CCCCN1CCCOC(=O)c1ccc(OC2CCCCC2)cc1 (centres undefined) | inactive | inactive | – | –
Nc1cc(C(F)(F)F)ccc1S | inactive | inactive | – | –
CCOC(=O)N1CCC(n2c(=O)[nH]c3cc(Cl)ccc32)CC1 | inactive | inactive | – | –
COc1ccc(CCC(C)=O)cc1 | inactive | inactive | – | –
Cc1ccc(C(=O)C(=O)O)cc1C | inactive | inactive | – | –
O=C(C1CCCCC1)N1CC(=O)N2CCCc3ccccc3C2C1 (centres undefined) | inactive | inactive | – | –
CN(C)CCN(Cc1ccsc1)c1ccccn1 | inactive | inactive | – | –
CC(C)(C)c1cc(C=O)cc(C(C)(C)C)c1O | inactive | inactive | – | –
CCOC(=O)c1cc(=O)c2c(OCC(COc3cccc4oc(C(=O)OCC)cc(=O)c34)OC(=O)[C@@H](N)CCCCN)cccc2o1 | inactive | inactive | – | –
C[C@H]1C[C@H](O)c2ccsc2S1(=O)=O | inactive | inactive | – | –
O=[N+]([O-])c1cncn1CCN1CCOCC1 | inactive | inactive | – | –
Cc1ccc(C(=O)Oc2ccc(C(O)CNC(C)(C)C)cc2OC(=O)c2ccc(C)cc2)cc1 (centres undefined) | inactive | inactive | – | –
NCC[C@H](O)C(=O)N[C@@H]1C[C@H](N)[C@@H](O[C@H]2O[C@H](CN)[C@@H](O)[C@H](O)[C@@H]2O)[C@H](O)[C@@H]1O[C@H]1O[C@H](CO)[C@@H](O)[C@H](N)[C@@H]1O | – | – | 7.33% [at 0.462 µM] | 1.97% [at 0.462 µM]
OC1(c2ccccc2)CCNCC1 | inactive | inactive | – | –
CCC(=O)Oc1ccc2c(c1)CC[C@@H]1[C@@H]2CC[C@@]2(C)[C@H]1C[C@@H](OC(=O)CC)[C@@H]2OC(=O)CC | inactive | inactive | – | –
